# From PubChem BioAssay
# Rows were chosen to be rich in hits. Some 2.3% of all compounds tested hit in one or more screens of this group.
# USP1-UAF1 inh: Inhibitors of USP1/UAF1: Primary Screen | Potency, µM (highest dose often 57.1 µM), for the others: at the highest dose activity change, negative = inhibition, actives largely listed as inhibitors | 0.23% of 390,000 active | Ubiquitin carboxyl-terminal hydrolase 1 (Homo sapiens), O94782 | recombinant USP1/UAF1, Ub-Rhodamine cleavage fluorescence; also: potency is read from the fitted curve at half-maximal effect; nearly all actives have a fitted effect of over 60% in size
#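 1 nM enzyme complex + cpd, 15 min RT; start with Ub-Rho 150nM final; kinetic fluorescence ex 480/em 540, 6 reads q60 s. Buffer 50mM HEPES pH 7.8, 0.5mM EDTA, 0.1 mg/ml BSA, 1mM TCEP, 0.01% Tween-20.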
# FBPA coupling cs: qHTS Assay for Inhibitors of Fructose-1,6-bisphosphate Aldolase from Giardia Lamblia: Coupling assay counterscreen; coupling enzyme system counterscreen, AmpLite Red fluorescence; activity change, negative = inhibition, % at 58.2 µM, hits read low; 0.67% of 290,000 active; AID 2472, 2010; in the data active = activity change below about -30%
#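 Compounds tested against the coupling enzymes alone at 57.5 uM final; readout was AmpLite Red fluorescence (525/598 nm) after 20 min at RT.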
# Tau FP inhib: qHTS for Inhibitors of Tau Fibril Formation, Fluorescence Polarization | K18 P301L tau heparin fibrillization, Alexa594 FP, 6 h | Potency, µM (highest dose often 57.7 µM), without a hit: at the highest dose activity, negative = inhibition, actives largely listed as inhibitors | Microtubule-associated protein tau (Homo sapiens), P10636 | 0.39% of 280,000 active; also: potency is read from the fitted curve at half-maximal effect; nearly all actives have a fitted effect of over 55% in size
# Target sequence (P10636 561-689 P618L limits assumed): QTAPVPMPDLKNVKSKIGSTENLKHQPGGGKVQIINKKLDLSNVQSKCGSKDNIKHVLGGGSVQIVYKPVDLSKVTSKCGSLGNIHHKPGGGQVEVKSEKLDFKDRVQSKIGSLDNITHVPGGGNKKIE
#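 Recombinant K18 P301L […], labeled with Alexa 594 at 0.24 uM over 15 uM unlabeled; heparin inducer 20 uM final; 37 C, 6 hr; FP endpoint.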
# Tau ThT inhib: qHTS for Inhibitors of Tau Fibril Formation, Thioflavin T Binding; recombinant tau K18 P301L, heparin-induced fibrillization, ThT fluorescence; Potency, µM (series often up to 57.4 µM), for inactives: top-dose activity, negative = inhibition, hits mostly inhibitors; 2.1% of 270,000 active; AID 1460, 2008; also: potency is read from the fitted curve at half-maximal effect; nearly all actives have a fitted effect of over 55% in size
#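 Heparin-induced fibrillization of the P301L-mutant K18 repeat-domain fragment of human tau was followed by ThT binding in quantitative high-throughput format.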
# Tau fluor counter: Counterscreen qHTS for Inhibitors of Tau Fibril Formation, Fluorescence Polarization; tau K18 P301L Alexa594 fluorescence, heparin fibrillization; Potency, µM (highest dose often 57.7 µM), for the others: at the top dose activity change, negative = decrease; 0.93% of 280,000 active; also: potency is read from the fitted curve at half-maximal effect; nearly all actives have a fitted effect of over 55% in size
#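 Human tau K18 P301L (15 uM unlabeled, 0.24 uM Alexa 594-labeled) in 100 mM sodium acetate pH 7 with 20 uM heparin, 6 hr at 37 C. ThT 30 uM added, 1 hr ambient; Alexa 594 FP and total fluorescence read at 555/632 nm.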
# * hit, by the source's call; ? = inconclusive; nt = no result shown; [ ] = dose if it differs, or a comment. Unless noted, calls follow the shape of the dose curve; as a rule, active = well fitted curve in the direction sought with a large enough effect; inconclusive = small, poorly fitted or top-dose-only effect, or another doubt; inactive = no such curve, though single readings can be large; an effect the other way counts as inactive or inconclusive. % is scaled to controls: 0 for no effect and ±100 for the full control effect.
SMILES,USP1-UAF1 inh,FBPA coupling cs,Tau FP inhib,Tau ThT inhib,Tau fluor counter
O=c1[nH][nH]c(C(F)(F)F)c1C=Nc1ccccc1,-8%,2,0%,1%,1%
CN1CCc2c(sc(/N=C/c3c[nH]c4ccccc34)c2C#N)C1,?,-30,?,14µM*,?
CCOc1ccc(-n2c(SCC(=O)N3CCC(C)CC3)nc3c([nH]c4ccccc43)c2=O)cc1,-11%,nt,-1%,13%,6%
CC(=O)OCC(NC(=O)C(Cc1ccccc1)NC(=O)OC(C)(C)C)C1OC(n2cc(C)c(=O)[nH]c2=O)C(OC(C)=O)C1OC(C)=O (stereo not drawn),nt,-1,nt,nt,nt
Cc1ccc2nc(/C(C#N)=C\c3ccc(N4CCCCC4)c([N+](=O)[O-])c3)[nH]c2c1,?,1,7%,3.2µM*,-30%
COc1cccc(C(=O)NC(=S)Nc2ccc(N3CCCC3)cc2)c1,-16%,1,11%,11µM*,?
CC(=O)Nc1ccc(C2=NN(c3ccccc3)C(c3cccs3)C2)cc1 (stereo not drawn),-6%,1,?,-11%,8.9µM*[quencher]
COc1cc(/C=N/NC(=O)c2ccncc2)c([N+](=O)[O-])cc1OC,-23%,6,nt,nt,nt
O=C1OC(c2ccccc2)=C/C1=C/c1cccs1,-23%,2,?,3.2µM*,?
N#CC(C#N)=C1C=CC=CN1/C(=C\c1ccco1)C(=O)c1ccc(Br)cc1,-23%,-6,?,11µM*,-28%
CCOC(=O)C1=C(c2ccccc2)N=c2s/c(=C\c3cc(OC)c(OC)c(OC)c3)c(=O)n2C1c1cccs1 (stereo not drawn),22µM*,3,-6%,-8%,-12%
Cc1nc(Nc2ccc(Cl)cc2)cc(-c2ccccc2)n1,?,nt,28µM*,21%,13µM*[quencher]
Cc1ccc(NC(=S)NNC(=S)Nc2cccc(C(F)(F)F)c2)cc1,-24%,-1,?,nt,14µM*[quencher]
COc1ccc(OCc2nnc(NC(=O)Nc3ccc(F)cc3)s2)cc1,-17%,-1,10µM*,6%,-10%
CC(=O)Nc1ccc(-c2cc(-c3ccc(NC(C)=O)cc3)nc(-c3ccc(NC(C)=O)cc3)n2)cc1,-7%,-3,?,4%,1%
COc1ccc(C=O)cc1OS(=O)(=O)c1ccc(NC(C)=O)cc1,-12%,6,12%,9%,6%
N#Cc1ccc(N/N=C/c2cn(-c3ccccc3)nc2-c2ccccc2)c([N+](=O)[O-])c1,-10%,2,1%,8%,0%
Cc1ccc(C(=O)NNC(=S)Nc2cccc(Cl)c2Cl)cc1[N+](=O)[O-],-24%,6,7%,25µM*,?
CN(C)c1ccc(-c2cncnc2Nc2ccccc2)cc1,nt,-8,nt,nt,nt
COc1ccc(C)cc1NS(=O)(=O)c1cnc(N)nc1,-3%,nt,4%,2%,-2%
N#CC1=C(N)NC(SCc2ccc(Cl)cc2)=C(C#N)C12CCCCC2,-2%,-4,6%,?,8.9µM*[quencher]
Cc1ccc(C2=NNC(=O)C(c3ccc(Cl)cc3)C2)cc1 (stereo not drawn),-11%,1,5%,-20%,-16%
COc1ccc(Nc2cc(C(=O)NCCCN3CCN(C)CC3)c3ccccc3n2)cc1OC,-3%,4,9%,?,?
N#CC1=C2SCN(C3CCCCC3)CN2C(=O)CC1c1ccc(Br)cc1 (stereo not drawn),-22%,nt,?,?,-28%
CCCCSCCCNC(=O)c1c[nH]c2ccc(S(=O)(=O)Nc3cccc(OC)c3)cc2c1=O,-8%,nt,2µM*,5%,?
Oc1ccccc1-c1nnc(-c2ccc(C(F)(F)F)cc2)o1,-9%,3,-1%,-10%,-8%
Cc1c(C(=O)N2CCCC2)oc2c1-c1nn(CC(=O)NC(C)c3ccccc3)cc1CC2 (stereo not drawn),?,nt,8%,?,-6%
Cc1cc(C)c(Nc2nn3c(=O)c4cc5c(cc4nc3s2)OCO5)c(C)c1,-22%,nt,?,28µM*,-27%
O=C(/C=C/c1ccc(-c2ccccc2)o1)c1ccccc1,-27%,-20,2%,6%,0%
